Drawing on PubChem BioAssay (NCI), this text covers growth for 26 compounds.

Each structure is given as a SMILES string. About 83,000 compounds went through this panel and 20% of them were active in at least one assay; those are over-represented in the sample as a whole.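 Single-dose data. Exposure time 48 hours. Values below 10 considered active.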 A number with no mark means an inactive call. Calls of active or inactive are those of the source.

In this assay the test system is MDA-MB-468 breast. In words: NCI-60 one-dose screen, 48 h (100 = growth as untreated, 0 = no growth, -100 = all killed). The note with it: 10 µM unless noted.
Consider `N#Cc1cnc2cc(OC[C@@H](O)CO)c(NC(=O)C3CCCC3)cc2c1Nc1ccc(OCc2cccc(F)c2)c(Cl)c1`, for which the growth is -20.9% (active).
As for `CC(C)n1nc(C#Cc2cccc(O)c2)c2c(N)ncnc21`, the growth was -44.2% (active).
As to `COC(=O)c1cc(=O)nc(N/N=C/c2ccc(C)cc2)s1`, the growth was 110%.
The figure for `COC(=O)c1cc(Nc2ccc(O)c3c2C(=O)c2c([N+](=O)[O-])ccc(O)c2C3=O)cc(C(=O)OC)c1` is 71.9%; for `CCNNC(=O)[C@@H]1[C@H](c2cc(OC)c(OC)c(OC)c2)c2cc3c(cc2[C@H](O)[C@H]1CO)OCO3` it is 7.05% (active).
In the case of `COc1ccc(-c2nc3sc(-c4ccccc4)c(-c4ccccc4)n3c2/C=C/c2ccc(F)cc2)cc1`, the growth was 82.7%.
The figure for `COc1ccccc1NC(=O)c1ccc(/C=C/C(=O)c2nccn2C)cc1` is -40.7% (active); for `NCCNc1nc2ccc(F)cc2c2c(=O)c3cc(F)ccc3sc12` it is 45.3%; for `CCN(CC)CCCNc1nc2ccccc2c2c(=O)c3cc(Cl)ccc3sc12` it is 54.5%.
The figure for `CCCCCCCCCCCCCCCCCCOc1cccc(CCOP(=O)(O)OCC[N+](C)(C)C)c1` is 94.2%.
The figure for `CCCCCC(C)(CC(=O)O)CC(=O)O` is 95.3%; for `COc1cc(C(=O)/C=C/c2cn(-c3ccccc3)nc2-c2cccc(Nc3ccnc4cc(Cl)ccc34)c2)cc(OC)c1OC` it is 71.7%.
With `COc1cc2c(cc1O)CCN1C[C@@H](CC(C)C)[C@@H](O)C[C@@H]21`, the growth was 103%.
The figure for `CCCOc1ccc2c(c1)CC[C@@H]1[C@@H]2CC[C@@]2(C)[C@H]1CC[C@]2(C)O` is 59.8%.
With `COc1ccc(/C=N/NC(=O)c2[nH]c3ccc(Br)cc3c2-c2ccccc2)o1`, the growth is 13%.
For the compound `Clc1ccc(CNc2c3ccccc3nc3ccccc23)cc1`, the growth is 29.6%.
Take `Cc1ccc2c(n1)C[C@H](C(C)(C)O)CC[C@H]2C`: the growth was 108%.
Consider `Nc1c(C(=O)Nc2cccc(Cl)c2)sc2nc3c(cc12)C(=O)CCC3`, for which the growth is -10.6% (active).
For the compound `O=C(/C=C\c1ccccc1Cl)c1ccccc1`, the growth is 87.5%.
Consider `N#Cc1c(-c2ccc(Cl)cc2)n(O)c2ccccc12`, for which the growth was -3.01% (active).
The figure for `Oc1ccc(-c2[nH]c3ccccc3c2-c2nc3ccccc3o2)cc1` is 26.1%.
The figure for `CCc1nnc(NC(=O)c2cc(-c3ccc(Cl)cc3Cl)oc2C)s1` is 94%; for `CCCCCCCCCCCCCCCCCC(=O)[O][Sn]([CH2]CCC)([CH2]CCC)[CH2]CCC` it is -96.2% (active); for `COc1ccc(/C=C/C(=O)c2cc3c(N)c(C(=O)Nc4ccccc4C)sc3nc2C)cc1` it is 16.3%.
The figure for `Clc1ccc(Cc2nc3ccccc3s2)cc1` is 104%; for `C=CC[N+]1(CC)CCN=C1CCCCCCCCCCCCCCCCC` (stereo unspecified) it is -82.6% (active).
